# Experimental data taken from PubChem BioAssay (Tox21).
# A number with no mark means an inactive call. Records with an inconclusive call do not appear. Where a call stands in place of a potency, no number is given. Active and inactive are the calls of the source. Unless noted, calls follow the shape of the dose curve; as a rule, active = well fitted curve in the direction sought with a large enough effect in the repeat runs; inconclusive = weak or mixed curves; inactive = no such curve, though single readings can be large; an effect the other way counts as inactive or inconclusive.
# Columns and labels:
# [1] = qHTS assay to test for compound auto fluorescence at 535 nm (green) in HEK293 cells (AID 720680)
# [2] = qHTS assay to test for compound auto fluorescence at 460 nm (blue) in HEK293 cell free culture (AID 720681)
# Procedure, shortened: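 Blue fluorescence (Ex 405/Em 460 nm, triamterene-equivalent) was read immediately after pin transfer of compound or DMSO into medium (DMEM, 10% FBS) without cells.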
# [3] = qHTS assay to test for compound auto fluorescence at 535 nm (green) in HEK293 cell free culture (AID 720682)
# Procedure, shortened: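 Green-channel intensity (Ex/Em 485/535 nm) was recorded from compound-treated wells containing only DMEM with 10% FBS. Fluorescein provided the equivalency standard.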
# [4] = qHTS assay to test for compound auto fluorescence at 590 nm (red) in HEK293 cell free culture (AID 720683)
# Procedure, shortened: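 Red-channel autofluorescence of compounds in culture medium (DMEM, 10% FBS), no cells, measured at 540/590 nm. Rose Bengal sodium is the reference fluorophore for equivalence.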
# [5] = qHTS assay to test for compound auto fluorescence at 590 nm (red) in HepG2 cell free culture (AID 720684)
# Procedure, shortened: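 No cells present: MEM + 10% FBS only. Compound pinned in, red label read (540/590 nm). Activity = fluorescence equivalent to Rose Bengal sodium.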
# [6] = qHTS assay to test for compound auto fluorescence at 460 nm (blue) in HepG2 cell free culture (AID 720685)
# Procedure, shortened: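 Cell-free plates of MEM plus 10% FBS received 23 nL compound or DMSO vehicle; blue-channel (405/460 nm) intensity scored against triamterene as reference fluorophore.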
# [7] = qHTS assay to test for compound auto fluorescence at 535 nm (green) in HepG2 cell free culture (AID 720686)
# [8] = target: Glucocorticoid receptor (Homo sapiens) (UniProt P04150); assay: qHTS assay to identify small molecule agonists of the glucocorticoid receptor (GR) signaling pathway (AID 720691; active = well fitted activation curve with a large enough effect in the signal ratio in the repeat runs, not every such curve was filed as active; the % refers to the signal ratio)
# Glucocorticoid receptor (Homo sapiens), sequence (P04150 whole entry, looked up): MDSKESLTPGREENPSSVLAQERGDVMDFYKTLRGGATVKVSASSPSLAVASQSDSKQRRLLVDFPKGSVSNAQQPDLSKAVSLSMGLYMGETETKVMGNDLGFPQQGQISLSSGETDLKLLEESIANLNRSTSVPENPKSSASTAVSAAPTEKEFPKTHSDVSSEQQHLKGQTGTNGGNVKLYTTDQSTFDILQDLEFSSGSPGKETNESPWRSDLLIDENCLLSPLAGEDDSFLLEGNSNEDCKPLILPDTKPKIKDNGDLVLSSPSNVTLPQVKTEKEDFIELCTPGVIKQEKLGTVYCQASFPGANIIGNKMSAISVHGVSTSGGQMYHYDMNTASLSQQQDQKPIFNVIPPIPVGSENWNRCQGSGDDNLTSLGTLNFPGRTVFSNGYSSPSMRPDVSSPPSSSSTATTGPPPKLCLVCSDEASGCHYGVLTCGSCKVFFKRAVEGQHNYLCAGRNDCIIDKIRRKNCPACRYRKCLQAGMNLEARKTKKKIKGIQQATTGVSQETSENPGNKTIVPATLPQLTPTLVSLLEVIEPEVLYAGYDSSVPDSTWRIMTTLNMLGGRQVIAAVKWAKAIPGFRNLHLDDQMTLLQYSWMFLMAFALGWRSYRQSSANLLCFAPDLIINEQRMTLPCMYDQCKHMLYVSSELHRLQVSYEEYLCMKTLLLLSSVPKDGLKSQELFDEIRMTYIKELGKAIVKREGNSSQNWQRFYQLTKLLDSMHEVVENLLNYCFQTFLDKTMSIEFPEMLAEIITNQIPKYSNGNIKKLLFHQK
# Procedure, shortened: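 A HeLa cervical cancer line expressing GR and a glucocorticoid response element-driven beta-lactamase gene is treated with compounds for 18 h; LiveBLAzer B/G FRET substrate is then applied and fluorescence read.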
# [9] = qHTS assay for identifying genotoxic compounds that show differential cytotoxicity against isogenic chicken DT40 cell lines with known DNA damage response pathways - Rev3 mutant cell line (AID 743014); also: nearly all actives have a fitted effect of over 55% in size; also: potency is read from the fitted curve at half-maximal effect
# [10] = qHTS assay for identifying genotoxic compounds that show differential cytotoxicity against isogenic chicken DT40 cell lines with known DNA damage response pathways - Rad54/Ku70 mutant cell line (AID 743015); also: nearly all actives have a fitted effect of over 60% in size; also: potency is read from the fitted curve at half-maximal effect
# [11] = qHTS assay to identify small molecule antagonists of the androgen receptor (AR) signaling pathway - cell viability counter screen (AID 743033; also: nearly all actives have a fitted effect of over 45% in size)
# [12] = qHTS assay to identify small molecule antagonists of the androgen receptor (AR) signaling pathway using the MDA cell line - cell viability counter screen (AID 743041; also: nearly all actives have a fitted effect of over 45% in size)
# Procedure, shortened: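 Using the breast carcinoma line MDA-kb2 AR-luc, test chemicals were co-incubated with R1881 for 16 h; CellTiter-Fluor reagent, added at 15.5 h, provided a fluorescence measure of live cells.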
# [13] = qHTS assay to test for compound auto fluorescence at 460 nm (blue) in HepG2 cells (AID 720687)
# Procedure, shortened: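 Blue-channel autofluorescence (Ex/Em 405/460 nm, triamterene-equivalent) was measured after 1 hr compound exposure at 37 C, 5% CO2. Cells were HepG2, plated overnight at 37 C in MEM plus 10% FBS.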
# [14] = target: Glucocorticoid receptor (Homo sapiens) (UniProt P04150); assay: qHTS assay to identify small molecule antagonists of the glucocorticoid receptor (GR) signaling pathway (AID 720692; active = well fitted inhibition curve with a large enough effect in the signal ratio in the repeat runs, not every such curve was filed as active; the % refers to the signal ratio)
# Procedure, shortened: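 GRE-bla HeLa line, dex-stimulated (5 nM final). Compound exposure 18 h, 37 C. Beta-lactamase FRET read after 2 h RT substrate.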
# [15] = qHTS assay to identify small molecule antagonists of the glucocorticoid receptor (GR) signaling pathway - cell viability counter screen (AID 720693); also: nearly all actives have a fitted effect of over 55% in size
# [16] = qHTS assay for identifying genotoxic compounds that show differential cytotoxicity against isogenic chicken DT40 cell lines with known DNA damage response pathways - wild type cell line (AID 743012); also: nearly all actives have a fitted effect of over 60% in size; also: potency is read from the fitted curve at half-maximal effect
# Procedure, shortened: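 300 wt DT40 cells/well; cpd (DMSO) pintool-transferred after ~0.5 h at 37 C/5% CO2; 40 h incubation; CellTiter-Glo added, 30 min RT; luminescence read.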
# [17] = target: Androgen receptor (Homo sapiens) (UniProt P10275); assay: qHTS assay to identify small molecule agonists of the androgen receptor (AR) signaling pathway (AID 743036; active = well fitted activation curve with a large enough effect in the signal ratio in the repeat runs, with a control signal flat, not every such curve was filed as active; the % refers to the signal ratio)
# Androgen receptor (Homo sapiens), sequence (P10275 whole entry, looked up): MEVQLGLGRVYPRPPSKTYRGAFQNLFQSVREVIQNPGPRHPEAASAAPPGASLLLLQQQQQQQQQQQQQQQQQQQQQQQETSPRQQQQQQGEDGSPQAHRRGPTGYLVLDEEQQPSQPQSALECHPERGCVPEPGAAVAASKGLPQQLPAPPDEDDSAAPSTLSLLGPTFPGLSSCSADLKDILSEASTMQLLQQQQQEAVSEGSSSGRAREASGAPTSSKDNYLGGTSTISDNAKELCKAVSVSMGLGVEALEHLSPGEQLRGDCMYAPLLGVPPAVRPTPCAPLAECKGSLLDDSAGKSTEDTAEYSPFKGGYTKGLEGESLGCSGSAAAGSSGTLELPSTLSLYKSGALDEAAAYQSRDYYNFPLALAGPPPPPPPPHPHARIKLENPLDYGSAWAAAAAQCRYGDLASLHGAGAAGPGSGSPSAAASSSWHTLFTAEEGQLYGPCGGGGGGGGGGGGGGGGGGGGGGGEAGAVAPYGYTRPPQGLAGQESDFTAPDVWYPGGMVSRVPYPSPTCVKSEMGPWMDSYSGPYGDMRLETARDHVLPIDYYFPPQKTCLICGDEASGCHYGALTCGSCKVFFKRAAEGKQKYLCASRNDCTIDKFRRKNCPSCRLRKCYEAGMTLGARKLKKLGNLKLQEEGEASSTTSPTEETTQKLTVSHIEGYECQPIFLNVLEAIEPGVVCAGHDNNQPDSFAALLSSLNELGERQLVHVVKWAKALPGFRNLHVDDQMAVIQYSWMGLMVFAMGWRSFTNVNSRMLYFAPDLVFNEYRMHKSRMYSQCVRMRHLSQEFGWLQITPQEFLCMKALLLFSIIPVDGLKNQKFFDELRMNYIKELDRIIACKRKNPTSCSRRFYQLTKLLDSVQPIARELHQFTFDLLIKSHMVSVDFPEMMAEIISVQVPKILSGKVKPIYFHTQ
# Procedure, shortened: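 Cell-based FRET reporter assay: HEK293 line with a UAS-beta-lactamase construct, compounds added in DMSO, 16 h exposure at 37C, then 2 h substrate step at room temperature and fluorescence intensity read.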
# [18] = target: Androgen receptor (Homo sapiens) (UniProt P10275); assay: qHTS assay to identify small molecule agonists of the androgen receptor (AR) signaling pathway using the MDA cell line (AID 743040; also: nearly all actives have a fitted effect of over 20% in size)
# Procedure, shortened: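 Stable MMTV-luciferase reporter in MDA-kb2 cells; note the promoter carries GR as well as AR response elements. 16 h compound treatment, 37C, 0% CO2; ONE-Glo luminescence endpoint.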
# [19] = target: Androgen receptor (Homo sapiens) (UniProt P10275); assay: qHTS assay to identify small molecule antagonists of the androgen receptor (AR) signaling pathway using the MDA cell line (AID 743042; also: nearly all actives have a fitted effect of over 55% in size)
# Procedure, shortened: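 Antagonist mode: compounds plus R1881 agonist added to MDA-kb2 AR-luc cells, incubated 16 h at 37C. Luciferase reporter luminescence quantified, with multiplexed CellTiter-Fluor readout for cell viability.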
SMILES,outcome [1],outcome [2],outcome [3],outcome [4],outcome [5],outcome [6],outcome [7],Potency [8],Potency [9],Potency [10],outcome [11],Potency [12],outcome [13],Potency [14],outcome [15],Potency [16],outcome [17],Potency [18],outcome [19]
Nc1ccc2ccccc2c1S(=O)(=O)O,inactive,inactive,inactive,inactive,inactive,inactive,inactive,inactive,inactive,inactive,inactive,inactive,,,,,,,
CCOc1ccc2nc(N)sc2c1,inactive,inactive,inactive,,inactive,inactive,inactive,inactive,,,inactive,inactive,inactive,inactive,inactive,inactive,,,
CCCCCCCCOC(=O)CCCCCCCCC(=O)OCCCCCCCC,inactive,inactive,inactive,inactive,inactive,inactive,inactive,inactive,17.2 µM (active),,inactive,inactive,,inactive,inactive,68.6 µM (active),,,
CCCCCCOc1ccc(N)cc1,inactive,inactive,inactive,inactive,inactive,inactive,inactive,inactive,43.3 µM (active),54.5 µM (active),inactive,inactive,,,inactive,61.1 µM (active),,,
CC1CN(c2ccccc2)NC1=O (stereo not given),inactive,inactive,inactive,inactive,inactive,inactive,inactive,inactive,inactive,,,inactive,,,inactive,,,,
COc1ccc(S(=O)(=O)Nc2nnc(CC(C)C)s2)cc1,inactive,inactive,inactive,inactive,inactive,inactive,inactive,inactive,inactive,inactive,,inactive,,inactive,inactive,inactive,,,
CCOC(=O)[C@H](CCc1ccccc1)N[C@@H](C)C(=O)N1Cc2cc(OC)c(OC)cc2C[C@H]1C(=O)O,inactive,inactive,inactive,inactive,inactive,inactive,inactive,,inactive,,inactive,,,,inactive,inactive,,,
CCCCCCCCCCCCOCCOS(=O)(=O)O,inactive,inactive,inactive,inactive,inactive,inactive,inactive,,inactive,,inactive,inactive,inactive,,inactive,,,,
COc1ccc(Nc2ccc(OC)cc2)cc1,inactive,inactive,inactive,inactive,inactive,inactive,inactive,inactive,,,,inactive,,,inactive,,,,
c1ccc(CN(CC2=NCCN2)c2ccccc2)cc1,inactive,inactive,inactive,inactive,inactive,inactive,inactive,,,,inactive,inactive,inactive,,inactive,,,,
NS(=O)(=O)c1cc(-c2nn[nH]n2)c(NCc2cccs2)cc1Cl,inactive,inactive,inactive,,inactive,inactive,inactive,inactive,inactive,inactive,,inactive,inactive,inactive,inactive,inactive,,,
O=C(O)[C@@H]1CSCN1,inactive,inactive,inactive,inactive,inactive,inactive,inactive,inactive,inactive,,inactive,inactive,,inactive,inactive,,,,
OCc1c2ccccc2cc2ccccc12,inactive,inactive,inactive,inactive,inactive,inactive,inactive,,,,inactive,inactive,inactive,,inactive,,,,
CCCCCOc1ccc(C2SC(=O)NC2=O)cc1OCC (stereo not given),inactive,inactive,inactive,inactive,inactive,inactive,inactive,,,inactive,inactive,inactive,,,inactive,inactive,inactive,inactive,inactive
